Laboratory results reported in PubChem BioAssay (EPA / NIEHS).
The source made the active and inactive calls. Rule for the calls: active = hit-call score of the fitted dose curve at least 0.9, where 1 is the maximum; inactive = score below 0.9.

Target: Retinoic acid receptor alpha (Homo sapiens) (UniProt P10276)
Assay: ATG_DR5_RAR_CIS: Attagene CIS-FACTORIAL HepG2 Assay for human Retinoic Acid Receptor Alpha (RARE), DR5 submotif (AID 2282934);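 for AC50: reporter responds to endogenous RAR alpha beta and gamma in HepG2 not RARA alone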
Conditions: HepG2 Attagene cis-factorial RARE DR5 reporter, mRNA; actives raise or lower the signal
Protocol: ATG_CIS is a cell-based, multiplexed-readout assay that uses HepG2, a human liver cell line, with measurements taken at 24 hours after chemical dosing in a 24-well plate.ATG_DR5_RAR_CIS is one of 52 assay component(s) measured or calculated from the ATG_CIS assay. It is designed to make measurements of mRNA induction, a form of inducible reporter, as detected with fluorescence intensity signals by Reverse transcription polymerase chain reaction (RT-PCR) and Capillary electrophoresis technology.Data from the assay component ATG_DR5_RAR_CIS was analyzed into 1 assay endpoint. This assay endpoint, ATG_DR5_CIS, was analyzed with bidirectional fitting relative to DMSO as the negative control and baseline of activity. Using a type of inducible reporter, measures of mRNA for gain or loss-of-signal activity can be used to understand the reporter gene at the transcription factor-level as they relate to the gene RARA and RARB and RARG. Furthermore, this assay endpoint can be referred to as a primary readout, because this assay has produced multiple assay endpoints where this one serves a reporter gene function. To generalize the intended target to other relatable targets, this assay endpoint is annotated to the nuclear receptor intended target family, where the subfamily is non-steroidal.
Human liver HepG2 cells are transiently transfected with multiple reporter transcription units (MRTUs) in 6-well plates using FuGene 6 reagent (Roche; 3 ml FuGene/1 mg DNA). The MRTU constructs are regulated by a cis-regulating element (promoter). […] A major difference between the CIS and TRANS system is that in CIS activities of endogenous TFs are measured, whereas the TRANS assay evaluates changes in activities of exogenous, chimeric NR-Gal4 proteins. […] At the end of 24 hour incubation, total RNA was isolated using TriZol reagent (Invitrogen). The isolated RNA is then reverse-transcribed using oligo(dT) primer and Mo-MLV reverse transcriptase (Invitrogen) with DNAse I (Ambion) treatment for 30 min. The one-tenth of the produced cDNA was amplified by PCR using Taq DNA polymerase (Invitrogen) and two reporter sequence-specific primers. The PCR products were fluorescently labeled by primer extension with 6-arboxyfluorescein (6-FAM) 5'-labeled reporter sequence-specific primer (2 min at 95 C, 20 s at 68 C and 10 min at 72 C) and these products were digested with 5U of HpaI (New England Biolabs) for 2h at 37 C. The fragments were purified using Qiaquick PCR columns (Qiagen), analyzed on an ABI 3130xL genetic analyzer (Applied Biosystems) with peak positions identified by using a set of X-rhodamine (ROX)-labeled MapMarker1000 molecular weight standards (BioVentures). The raw capillary electrophoresis data was processed using Attagraph software (Attagene).

Chain of Retinoic acid receptor alpha (Homo sapiens) (P10276 whole entry, looked up): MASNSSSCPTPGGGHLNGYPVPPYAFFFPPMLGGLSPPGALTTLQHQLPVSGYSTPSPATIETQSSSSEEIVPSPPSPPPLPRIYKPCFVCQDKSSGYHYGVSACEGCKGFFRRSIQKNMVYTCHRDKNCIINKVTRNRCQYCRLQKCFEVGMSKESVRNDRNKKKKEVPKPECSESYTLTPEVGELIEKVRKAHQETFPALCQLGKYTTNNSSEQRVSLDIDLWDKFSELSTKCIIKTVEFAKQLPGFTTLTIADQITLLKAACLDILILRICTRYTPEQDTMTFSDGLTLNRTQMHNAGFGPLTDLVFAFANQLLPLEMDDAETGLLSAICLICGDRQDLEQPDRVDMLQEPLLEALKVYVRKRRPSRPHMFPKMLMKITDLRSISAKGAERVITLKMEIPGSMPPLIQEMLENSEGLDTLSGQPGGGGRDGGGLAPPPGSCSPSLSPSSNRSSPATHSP

SMILES	outcome	AC50
Clc1nc(Cl)nc(Nc2ccccc2Cl)n1	inactive	
CCN(CC)c1nc(C)cc(OP(=S)(OC)OC)n1	inactive	
COC(=O)c1c(C(F)F)nc(C(F)(F)F)c(C2=NCCS2)c1CC(C)C	inactive	
COCc1cnc(C2=NC(C)(C(C)C)C(=O)N2)c(C(=O)O)c1 (stereo not given)	inactive	
CCCN(CC)CC1COC2(CCC(C(C)(C)C)CC2)O1 (stereo not given)		2.75 µM (active)
CN/C(=N\[N+](=O)[O-])NCc1cnc(Cl)s1	inactive	
CC1(C)C(C(=O)OC(C#N)c2cccc(Oc3ccccc3)c2)C1(C)C (stereo not given)		3.62 µM (active)
COP(=S)(OC)SCn1nnc2ccccc2c1=O	inactive	
O=C(O)c1c(Cl)ccc2cc(Cl)cnc12	inactive	
Cn1c(-c2ccccc2)cc(-c2ccccc2)[n+]1C	inactive	
COP(=O)(OC)O/C(C)=C/C(=O)N(C)C	inactive	
CSC(=O)c1c(C(F)F)nc(C(F)(F)F)c(C(=O)SC)c1CC(C)C		1.28 µM (active)
Cc1cnc(C2=NC(C)(C(C)C)C(=O)N2)c(C(=O)O)c1 (stereo not given)		35.4 µM (active)
CC(C)(C)C(=O)C(Oc1ccc(Cl)cc1)n1cncn1 (stereo not given)		12.8 µM (active)
CCNP(=S)(OC)O/C(C)=C/C(=O)OC(C)C (stereo not given)		13.6 µM (active)
CN=C=S	inactive	
CCSC(=O)N1CCCCCC1	inactive	
C=C(C)CN(CC)c1c([N+](=O)[O-])cc(C(F)(F)F)cc1[N+](=O)[O-]		18.4 µM (active)
CCOc1nc(C(Cl)(Cl)Cl)ns1	inactive	
O=C1C2CC=CCC2C(=O)N1SC(Cl)(Cl)Cl (stereo not given)	inactive	

SMILES	outcome	AC50
CCOP(=O)(OCC)Oc1nc(Cl)c(Cl)cc1Cl	inactive	
CCOP(=S)(OCC)Oc1nc(Cl)n(C(C)C)n1	inactive	
CNC(=O)Oc1cccc2ccccc12	inactive	
CCCC(=NOCC)C1=C(O)CC(CC(C)SCC)CC1=O (stereo not given)	inactive	
CC(C)Oc1cccc(NC(=O)c2ccccc2C(F)(F)F)c1		9.42 µM (active)
Cc1ccc(N=CN(C)C=Nc2ccc(C)cc2C)c(C)c1	inactive	
CC1(C)C(C=C(Cl)Cl)C1C(=O)OC(C#N)c1cccc(Oc2ccccc2)c1 (stereo not given)	inactive	
CC1(C)CON(Cc2ccccc2Cl)C1=O	inactive	
Cc1c(COC(=O)[C@@H]2[C@H](/C=C(\Cl)C(F)(F)F)C2(C)C)cccc1-c1ccccc1	inactive	
CNC(=O)N(C)c1nnc(C(C)(C)C)s1	inactive	
Cc1nc(N(C)C)nc(OC(=O)N(C)C)c1C	inactive	
COC(=O)N(C(=O)N1CO[C@@]2(C(=O)OC)Cc3cc(Cl)ccc3C2=N1)c1ccc(OC(F)(F)F)cc1	inactive	
Nc1c(Cl)c(F)nc(OCC(=O)O)c1Cl	inactive	
O=c1n(Cl)c(=O)n(Cl)c(=O)n1Cl	inactive	
CC(C)=CC1C(C(=O)OCc2coc(Cc3ccccc3)c2)C1(C)C (stereo not given)		8.01 µM (active)
O=P(O)(O)CCCl	inactive	
CCCCC(C#N)(Cn1cncn1)c1ccc(Cl)cc1 (stereo not given)	inactive	
Cc1cc(C)nc(Nc2ccccc2)n1	inactive	
OC(c1ccc(Cl)cc1)(c1ccc(Cl)cc1)C(Cl)(Cl)Cl	inactive	
CCOc1cc(C(C)(C)C)ccc1C1COC(c2c(F)cccc2F)=N1 (stereo not given)		4.26 µM (active)
